From the supplement of paper PMC4166925
± gives the standard deviation of the averaged measurements. In all, about 33,000 sequences were measured (“E-score (dimensionless, -0.5 to 0.5)”: median about -0.049, highest 2% from about 0.37 on). For the sample, the highest values were picked, then their nearest neighbours and some sequences at random.

tested on: T1, PmTbr T-box DNA-binding domain (GST fusion); experiment: PBM E-score of 8-mer (E-score (dimensionless, -0.5 to 0.5)); Tbr is Tbrain of the sea star Patiria miniata (Pm) or the sea urchin Strongylocentrotus purpuratus (Sp); higher = stronger binding preference; details: the construct has about 5 more residues each side
T1 sequence: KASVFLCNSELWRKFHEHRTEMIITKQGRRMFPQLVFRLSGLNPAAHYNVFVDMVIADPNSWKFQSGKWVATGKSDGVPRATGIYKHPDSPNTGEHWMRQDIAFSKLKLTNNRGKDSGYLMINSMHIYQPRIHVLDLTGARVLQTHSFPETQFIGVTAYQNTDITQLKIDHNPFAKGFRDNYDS
Description: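 Universal protein-binding microarray (Agilent AMADID 016060, 60-bp probes with a 35-bp variable region) incubated with 200 nM GST-fused Patiria miniata Tbr T-box DNA-binding domain (residues 272-466) in PBS pH 7.5. Scored for every ungapped 8-mer (given with its reverse complement) by the Universal PBM Analysis Suite as E-score (modified Wilcoxon-Mann-Whitney enrichment, range -0.5 to 0.5; >0.45 counts as bound) and Z-score of median probe intensity. Two replicate arrays (datasets 1 and 2).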
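Also: 200 nM protein in PBS on universal arrays averaged over duplicate arrays.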

Row | Sequence | PBM E-score of 8-mer
1 | CGTTGGTA | -0.0221 ± 0.009
2 | CAGGCACC | -0.0396 ± 0.032
3 | CCAGTGCG | 0.133 ± 0.074
4 | CTTGTAGC | 0.0941 ± 0.012
5 | GAAGGTCC | -0.1794 ± 0.0013
6 | AATTGGAA | -0.0872 ± 0.056
7 | AGTGTTAT | 0.397 ± 0.016
8 | AGAGGTGG | 0.316 ± 0.0057
9 | CGTGACAA | 0.407 ± 0.025
10 | CCATCACG | 0.033 ± 0.018
11 | GGCACCCA | 0.217 ± 0.018
12 | CCACACCA | 0.29 ± 0.033
13 | ATGTGCCC | -0.0261 ± 0.068
14 | AGGAGGTC | -0.247 ± 0.02
15 | ATGACAAA | -0.0227 ± 0.073
16 | AAGAATCG | -0.0615 ± 0.066
17 | AGGTGGAG | 0.141 ± 0.0032
18 | ATCGCAGG | 0.0806 ± 0.064
19 | AATGTCAC | 0.329 ± 0.034
20 | CATCGCAA | 0.0368 ± 0.039
21 | ACACCTAG | 0.462 ± 0.0066
22 | GCAGGTAA | -0.0867 ± 0.05
23 | CGCCGCAA | -0.0674 ± 0.0034
24 | ACCTACTG | 0.0087 ± 0.021
25 | AAGTGTGC | 0.368 ± 0.0052

Row | Sequence | PBM E-score of 8-mer
26 | ATCGACAG | 0.236 ± 0.032
27 | AACAGGTG | 0.4042 ± 0.00081
28 | ATGACACA | 0.314 ± 0.0075
29 | TCACCACA | 0.204 ± 0.054
30 | AACAACTG | 0.236 ± 0.0091
31 | ACACTTAC | 0.412 ± 0.0079
32 | GAGTGCGA | 0.4088 ± 0.00055
33 | GCGGCAGC | 0.0309 ± 0.0077
34 | CACCTTGG | 0.45511 ± 0.00014
35 | AGAGGGTC | -0.202 ± 0.011
36 | AGAAGGTG | 0.403 ± 0.0068
37 | ATGTGTTG | 0.398 ± 0.008
38 | ATGTTTCA | -0.174 ± 0.074
39 | AACGTGTA | 0.156 ± 0.04
40 | CCTGTCAA | 0.309 ± 0.024
41 | ACCACCCT | 0.0583 ± 0.021
42 | GAAATAGA | -0.125 ± 0.036
43 | AACCTTGG | -0.183 ± 0.041
44 | AGGCGCGG | 0.242 ± 0.019
45 | ACCTGCGT | 0.112 ± 0.063
46 | CCTTCGCG | 0.2566 ± 0.0012
47 | ACTGACAT | 0.0983 ± 0.064
48 | CCACCTCC | 0.305 ± 0.024
49 | GCTGTGAA | 0.3817 ± 0.0019
50 | AATCACAG | 0.0723 ± 0.038

Row | Sequence | PBM E-score of 8-mer
51 | AGCAACAT | -0.000465 ± 0.079
52 | GCCACCCA | 0.0536 ± 0.024
53 | AAATTCTT | -0.155 ± 0.029
54 | ACCTTTAT | 0.0337 ± 0.024
55 | AAGGTGCT | 0.441 ± 0.0066
56 | AACACGAT | 0.291 ± 0.018
57 | GCACCCGA | 0.15 ± 0.0018
58 | GTGTTGGA | 0.382 ± 0.0051
59 | AGTTGTGG | 0.122 ± 0.039
60 | TCTGGAAA | -0.131 ± 0.019
61 | GCTCTAGA | -0.268 ± 0.07
62 | AATTCATC | -0.0277 ± 0.0079
63 | AACCTATG | -0.141 ± 0.019
64 | CACAGCTG | 0.296 ± 0.0054
65 | GCCATAGA | -0.0661 ± 0.067
66 | GTGAGAGA | 0.319 ± 0.015
67 | GAGGTGAC | 0.4496 ± 0.0027
68 | AGGTCTGG | 0.0461 ± 0.012
69 | GCATCTGA | -0.0824 ± 0.1
70 | ATAACACC | 0.465 ± 0.0066
71 | AACAATAT | 0.00943 ± 0.055
72 | CAGTAAAC | -0.125 ± 0.0037
73 | GGTGTTAC | 0.4752 ± 0.00012
74 | CACACTCG | 0.408 ± 0.011
75 | TCACCTCA | 0.437 ± 0.00059

Row | Sequence | PBM E-score of 8-mer
76 | GCACCCCC | 0.226 ± 0.047
77 | CTGTCGCA | 0.224 ± 0.064
78 | CCTTCGGA | -0.0659 ± 0.042
79 | ATGTGTTA | 0.446 ± 0.0057
80 | GAGGTGCA | 0.367 ± 0.0099
81 | AGTAGGTG | 0.4125 ± 0.00071
82 | CAGCGATA | 0.0152 ± 0.0054
83 | AGCAACAG | 0.0636 ± 0.029
84 | GTCTACGA | -0.127 ± 0.013
85 | AGTGTAAA | 0.287 ± 0.081
86 | ATTTCGCG | 0.4125 ± 0.00097
87 | AGTTGCGC | 0.0703 ± 0.035
88 | AAGTGGCG | 0.3473 ± 0.0029
89 | CACCAATA | 0.224 ± 0.056
90 | CCATATAC | -0.00383 ± 0.065
91 | GCACCCGC | 0.333 ± 0.012
92 | ATTGCGAA | 0.27169 ± 0.00012
93 | AAAGTGGC | 0.234 ± 0.005
94 | AGGTGACG | 0.4629 ± 0.0014
95 | AAAAGGTG | 0.442 ± 0.012
96 | ACTGTGAG | 0.22 ± 0.017
97 | GCGAGAAA | 0.356 ± 0.034
98 | GGTTCGCA | 0.334 ± 0.02
99 | CGAGGTCC | -0.166 ± 0.06
100 | TAACACCA | 0.451 ± 0.0075

Row | Sequence | PBM E-score of 8-mer
101 | GCTAACAC | 0.43 ± 0.0048
102 | CTCGACAC | 0.387 ± 0.029
103 | AGTCGAGG | 0.0125 ± 0.11
104 | ACTTTTTC | 0.124 ± 0.02
105 | AGCAGAAC | -0.287 ± 0.013
106 | ATGGACTG | -0.165 ± 0.016
107 | CGGTGATA | 0.187 ± 0.0068
108 | AGTGACAT | 0.309 ± 0.017
109 | AAAACCTA | -0.209 ± 0.086
110 | CTTCGCAA | 0.336 ± 0.028
111 | CAGGTGTC | 0.4791 ± 0.0044
112 | GCACCTCC | 0.4324 ± 0.002
113 | GTGTGCCA | 0.237 ± 0.025
114 | CTCCCCAA | -0.12 ± 0.0034
115 | CGGTGGTA | -0.00583 ± 0.042
116 | ACGTGTTC | 0.2198 ± 0.001
117 | CACTTGCA | 0.349 ± 0.0093
118 | ACTGTGAT | 0.152 ± 0.046
119 | AATTGGTC | -0.139 ± 0.051
120 | CAACGTCA | 0.0459 ± 0.035
121 | AGGTGCTG | 0.414 ± 0.019
122 | AAGGTGGT | 0.3415 ± 0.002
123 | ATTGGGTC | -0.0189 ± 0.031
124 | CGAACAGC | 0.0465 ± 0.011
125 | ACCAGGTC | -0.101 ± 0.039

Row | Sequence | PBM E-score of 8-mer
126 | ATCGCGAT | 0.38 ± 0.014
127 | CCCGAGGG | -0.251 ± 0.11
128 | GGGCGTTA | 0.276 ± 0.0092
129 | GACCTTCA | -0.0991 ± 0.0084
130 | CGGCGTCA | 0.219 ± 0.03
131 | AGCGTGAA | 0.381 ± 0.004
132 | GGCGCTAC | 0.346 ± 0.037
133 | CTACAGAA | 0.0244 ± 0.029
134 | AATGTTAA | -0.0297 ± 0.11
135 | GTCACCCA | 0.259 ± 0.056
136 | GCCGTGCC | 0.0438 ± 0.036
137 | CCGGCCCC | -0.24 ± 0.058
138 | CATAGCAC | 0.306 ± 0.029
139 | ATGAGGTC | -0.00428 ± 0.033
140 | CCACCTGG | 0.252 ± 0.0058
141 | ATTCGCGG | 0.244 ± 0.039
142 | GGGGGCGA | 0.01664 ± 0.00016
143 | GAGTGACA | 0.373 ± 0.017
144 | TCGATTCA | 0.0262 ± 0.015
145 | GAGGGTGC | 0.389 ± 0.018
146 | CTCGATCA | 0.0196 ± 0.0013
147 | CCCCTTAG | -0.195 ± 0.0038
148 | CGACCTGC | 0.196 ± 0.043
149 | CCCAGGTA | -0.102 ± 0.03
150 | CTTGCACA | 0.148 ± 0.026

Row | Sequence | PBM E-score of 8-mer
151 | ACGCACCA | 0.0123 ± 0.072
152 | CTATCACA | 0.305 ± 0.009
153 | ATTGCAGC | -0.0944 ± 0.071
154 | AGTGGCAA | 0.304 ± 0.039
155 | GCAACACC | 0.455 ± 0.0097
156 | AAGATCTC | 0.061 ± 0.054
157 | GGTGCCAC | 0.398 ± 0.015
158 | GCGTGCGA | 0.285 ± 0.02
159 | GCCGACCC | -0.256 ± 0.038
160 | AAAGTGAG | 0.219 ± 0.048
161 | CGTGGCAA | 0.122 ± 0.044
162 | GCGTGTCA | 0.276 ± 0.034
163 | ACAACACA | 0.347 ± 0.033
164 | CCGTGTCG | 0.144 ± 0.045
165 | TGGCTACA | -0.117 ± 0.0015
166 | AATCACAA | 0.199 ± 0.0027
167 | CGTTGTTA | 0.157 ± 0.043
168 | GACCTTCC | 0.0338 ± 0.01
169 | AAGCGCCC | -0.0238 ± 0.0037
170 | ACTCCTCG | 0.219 ± 0.032
171 | GCGTGACA | 0.365 ± 0.0062
172 | AGGTGGTG | 0.385 ± 0.042
173 | GCCGCTGA | -0.113 ± 0.074
174 | AAGGTGGG | 0.221 ± 0.026
175 | ACTGCGAA | 0.315 ± 0.012
